Values without a mark were called inactive.

The assay has as its system Madurella mycetomatis MM55. Nature of the assay: percent growth relative to solvent control; higher = less inhibition, active = 20 or less. The following applies: 100 µM; 7 days.
Regarding `O=C(CN1CCOCC1)Nc1ccc2ncnc(Nc3ccc(OCc4cccc(F)c4)c(Cl)c3)c2c1`, the percent growth is 79.4%.
Then `Cc1noc(C)c1C(=O)N1CCCC(c2[nH]c3c(C)cccc3c2-c2ccncc2)C1` (stereo not drawn), with 51.6%.
`Nc1nccc2ccc(Oc3ccncc3)cc12`: the percent growth was 71.5%.
Then `COc1cc(C2=NCCN2)ccc1-c1cn(-c2cccc(C3=NCCN3)c2)nn1`, with 61%; and `c1cc(C2=NCCN2)cc(-c2cc(-c3ccc(C4=NCCN4)cc3)no2)c1`, with 73.8%.
Turning to `CN1CCN(S(=O)(=O)c2ccc(-c3ccc4c(Nc5ccc6nn[nH]c6c5)ccnc4c3)cc2)CC1`, the percent growth was 151%.
As for `O=[N+]([O-])c1cn2c(n1)OC[C@@H](OCc1ccc(OC(F)(F)F)cc1)C2`, the percent growth is 97.3%.
For `Cc1nc(-c2ccccn2)nc(NCCc2ccc(S(C)(=O)=O)cc2)c1Cl`, the percent growth is 118%.
Under `COc1cc(C(F)(F)F)nc2ccc(C)c(N)c12` stands 77.1%.
Then `Brc1c(-c2ccc3c(c2)OCO3)nc2ncccn12`, with 85.6%; and `Cc1cc(Nc2ccncc2)n2nc(C)c(-c3ccccc3Cl)c2n1`, with 103%.
For `CC(=O)NC[C@@H]1CN(c2ccc(N3CCOCC3)c(F)c2)C(=O)O1`, the percent growth is 107%.
`O=C(N[C@H](Cc1ccccc1)C(=O)Nc1ccccc1N1CCOCC1)c1cccs1`: the percent growth is 36.5%.
In the case of `FC(F)(F)c1ccc(N(c2cccnc2)C2CCN(c3ccc(C(F)(F)F)cn3)CC2)cc1`, the percent growth was 59.5%.
Then `CC(C)(CN)c1nc(-c2ccc(Cl)c(O)c2)c(-c2ccnc(N)n2)[nH]1`, with 88.2%.
Consider `COc1cccc(NC(=O)c2c(NC(=O)c3cccnc3)sc3c2CCC3)c1`, for which the percent growth was 50.9%.
As for `NS(=O)(=O)c1cccc(-c2ccc3ncc(N4CCOCC4)nc3c2)c1`, the percent growth is 106%.
Under `COC(=O)c1ccc(F)cc1NS(=O)(=O)c1cccc(-c2cnn(Cc3ccccc3)c2)c1` stands 118%.
On to `O=C(Nc1cnc2ccccc2c1)c1cccc(-n2cnnn2)c1`, for which the percent growth is 94.2%.
For the molecule `Clc1ccc(CCNc2cc(-c3ccccc3)nc3ncnn23)cc1`, the percent growth is 108%.
Then `CCc1nc2ccccc2n1CC(O)COc1cc(C)ccc1Cl` (stereo not drawn), with 93.7%; and `CCOC(=O)c1noc(N)c1-c1ccccc1`, with 87.2%.
As for `Nc1ccc(C(=O)Nc2ccc(-c3nc4ccccc4o3)cc2)cc1`, the percent growth was 100%.
With `O=C(NCc1nnc2n1CCCCC2)c1ccc(-c2ccc(F)cc2)o1`, the percent growth was 87.7%.
As for `CCOc1ccc2cc(-c3nn(C(C)(C)C)c(N)c3C(N)=O)cnc2c1`, the percent growth is 98.2%.
With `O=C(NC1CC1)c1ccc(N2CCC(Cc3ccccc3)CC2)nc1`, the percent growth was 104%.
Take `N#Cc1ccc(-c2cnc(N)c(-c3ccc(C(N)=O)cc3)n2)cc1`: the percent growth was 64.5%.
Under `COc1ccc(N(CCc2cccc(C)n2)C(C)=O)cc1` stands 101%; under `CC1COC2(CCN(c3nc(=O)c4cc(C(F)(F)F)cc([N+](=O)[O-])c4s3)CC2)O1` (stereo not drawn), 79.4%.
Under `O=C(C1CCCCC1)N1CC(=O)N2CCc3ccccc3C2C1` (stereo not drawn) stands 92.7%; under `CC(C)(C)CN1C(=O)C(c2ccccc2)(c2ccccc2)N=C1N`, 66.1%; under `Cc1cc(NC(=O)c2ccc(Oc3ccc(Cl)cc3O)o2)no1`, 135%.
For `CCc1ccccc1-n1c(C)cn2c3c(=O)n(C(C(=O)OC)C(C)C)c(=O)n(C)c3nc12` (stereo not drawn), the percent growth is 79.9%.
Under `Cc1cc(Cl)c(S(=O)(=O)N2CCCC2)cc1OCC(=O)NC1CCCCC1` stands 104%.
`O=C(NCc1ccoc1)N1CCN(Cc2ccc3c(c2)OCO3)CC1`: the percent growth was 92.5%.
Under `CCOC(=O)c1cc(-c2csc(Nc3c(C)cc(C)cc3C)n2)on1` stands 92.2%; under `Cc1ccc(S(=O)(=O)N2CCN(C(=O)c3cc(-c4ccccc4)[nH]n3)CC2)cc1`, 146%; under `COc1ccc(C2CC(c3cccs3)=NN2C(=O)c2ccco2)cc1OC` (stereo not drawn), 100%.

The values are drawn from the supplement of paper PMC5940239.
